# Values joined by “and” are separate entries in the source; they are usually repeats but may differ in a detail not shown here. Equal entries are not always repeated. Inconclusive results are not listed. A call without a number means that no potency is given here. A structure can be active in one record and inactive in another. Active and inactive are the calls of the source. Unless noted, calls follow the shape of the dose curve; as a rule, active = well fitted curve in the direction sought with a large enough effect in the repeat runs; inconclusive = weak or mixed curves; inactive = no such curve, though single readings can be large; an effect the other way counts as inactive or inconclusive.
# Tests used:
# [1] = qHTS RealTime-Glo MT Cell Viability Assay in HepG2 cells - 32 hour (AID 1224877); conditions: RealTime-Glo luminescence; series mostly up to 76.8 µM; also: nearly all actives have a fitted effect of over 55% in size
# Procedure, shortened: (§1)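 Real-time, nonlytic viability: 600 HepG2 cells/well mixed with NanoLuc enzyme plus prosubstrate; 5 h settle, compound (DMSO) added by pintool; luminescence monitored over 40 h at 37 C.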
# [2] = A CellTox Green Cytotoxicity Assay to monitor cytotoxicity in HepG2 cells - 24 hour (AID 1224878); conditions: CellTox Green fluorescence; series mostly up to 76.8 µM; also: nearly all actives have a fitted effect of over 45% in size; also: potency is read from the fitted curve at half-maximal effect
# Procedure, shortened: (§2)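 HepG2, 600 cells/well premixed w/ CellTox Green; 5 h settle, 37 C/5% CO2; pintool cpd add (DMSO); 37 C, 40 h; fluorescence read at 0, 8, 16, 24, 32, 40 h.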
# [3] = A CellTox Green Cytotoxicity Assay to monitor cytotoxicity in HepG2 cells - 40 hour (AID 1224879); conditions: CellTox Green fluorescence; series mostly up to 76.8 µM; also: nearly all actives have a fitted effect of over 40% in size; also: potency is read from the fitted curve at half-maximal effect
# Procedure, shortened: as §2
# [4] = qHTS RealTime-Glo MT Cell Viability Assay in HEK293 cells - 0 hour (AID 1224880); conditions: RealTime-Glo luminescence; series mostly up to 76.8 µM; also: top concentration of the series differs between compounds; nearly all actives have a fitted effect of over 45% in size
# Procedure, shortened: (§3)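 Luminescence readout at each listed time point; HEK293, 600 cells/well, RealTime-Glo MT reagent added with cells; compounds pinned (23 nL in DMSO) after 5 h at 37 C; continuous culture at 37 C.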
# [5] = A CellTox Green Cytotoxicity Assay to monitor cytotoxicity in HEK293 cells - 32 hour (AID 1224881); conditions: CellTox Green fluorescence; series mostly up to 76.8 µM; also: nearly all actives have a fitted effect of over 40% in size
# Procedure, shortened: (§4)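 Read-out: fluorescence of a cell-impermeant cyanine dye staining DNA of dead cells, proportional to cytotoxicity. HEK293, 600 cells/well with reagent, compound (23 nL DMSO) added after 5 h; reads at 0, 8, 16, 24, 32, 40 h.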
# [6] = A CellTox Green Cytotoxicity Assay to monitor cytotoxicity in HepG2 cells - 0 hour (AID 1224882); conditions: CellTox Green fluorescence; series mostly up to 76.8 µM; also: nearly all actives have a fitted effect of over 35% in size
# Procedure, shortened: as §2
# [7] = A CellTox Green Cytotoxicity Assay to monitor cytotoxicity in HepG2 cells - 32 hour (AID 1224883); conditions: CellTox Green fluorescence; series mostly up to 76.8 µM; also: nearly all actives have a fitted effect of over 50% in size; also: potency is read from the fitted curve at half-maximal effect
# Procedure, shortened: as §2
# [8] = A CellTox Green Cytotoxicity Assay to monitor cytotoxicity in HEK293 cells - 8 hour (AID 1224884); conditions: CellTox Green fluorescence; series mostly up to 76.8 µM; also: nearly all actives have a fitted effect of over 35% in size
# Procedure, shortened: as §4
# [9] = qHTS RealTime-Glo MT Cell Viability Assay in HepG2 cells - 16 hour (AID 1224885); conditions: RealTime-Glo luminescence; series mostly up to 76.8 µM; also: nearly all actives have a fitted effect of over 50% in size
# Procedure, shortened: as §1
# [10] = qHTS RealTime-Glo MT Cell Viability Assay in HEK293 cells - 24 hour (AID 1224886); conditions: RealTime-Glo luminescence; series mostly up to 76.8 µM; also: nearly all actives have a fitted effect of over 50% in size; also: potency is read from the fitted curve at half-maximal effect
# Procedure, shortened: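 Cells + reagent dispensed (600 cells/well, HEK293) → 5 h at 37 C/5% CO2 → 23 nL compound in DMSO pinned → 40 h at 37 C → luminescence read at 0, 8, 16, 24, 32, 40 h.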
# [11] = qHTS RealTime-Glo MT Cell Viability Assay in HEK293 cells - 8 hour (AID 1224887); conditions: RealTime-Glo luminescence; series mostly up to 76.8 µM; also: top concentration of the series differs between compounds; nearly all actives have a fitted effect of over 50% in size
# Procedure, shortened: as §3
# [12] = A CellTox Green Cytotoxicity Assay to monitor cytotoxicity in HEK293 cells - 16 hour (AID 1224888); conditions: CellTox Green fluorescence, stronger effect = higher value; series mostly up to 76.8 µM; also: nearly all actives have a fitted effect of over 35% in size
# Procedure, shortened: as §4
# [13] = qHTS RealTime-Glo MT Cell Viability Assay in HepG2 cells - 0 hour (AID 1224889); conditions: RealTime-Glo luminescence; series mostly up to 76.8 µM; also: nearly all actives have a fitted effect of over 50% in size
# Procedure, shortened: as §1
# [14] = A CellTox Green Cytotoxicity Assay to monitor cytotoxicity in HepG2 cells - 8 hour (AID 1224890); conditions: CellTox Green fluorescence; series mostly up to 76.8 µM; also: nearly all actives have a fitted effect of over 45% in size
# Procedure, shortened: as §2
# [15] = qHTS assay to identify small molecule antagonists of the estrogen receptor alpha (ER-alpha) signaling pathway using the BG1 cell line in the presence of 0.1 nM 17-beta-estradiol - cell viability counter screen (AID 1259241); conditions: VM7Luc4E2 (BG1) viability, CellTiter-Fluor protease, 22 h, 0.1 nM estradiol agonist added; series mostly up to 92.4 µM; also: nearly all actives have a fitted effect of over 40% in size
# Procedure, shortened: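 CellTiter-Fluor read (30 min, 37C) on ER-alpha/ERE-luc VM7Luc4E2 cells; 22 hr compound treatment; agonist 0.1 nM E2 final; same-well multiplex.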
# [16] = qHTS assay to identify small molecule antagonists of the androgen receptor (AR) signaling pathway using the MDA cell line in the presence of 0.5 nM R1881 - cell viability counter screen (AID 1259242); conditions: MDA-kb2 viability, CellTiter-Fluor protease fluorescence, 16 h; series mostly up to 92.4 µM; also: nearly all actives have a fitted effect of over 45% in size
# Procedure, shortened: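 Live-cell protease fluorescence, CellTiter-Fluor, 30 min at 37C. Cells: MDA-kb2, 3,000/well, preincubated 5 hr. Compounds plus 0.5 nM R1881 final, 16 hr, 37C, 0% CO2.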
# [17] = qHTS assay to identify small molecule phospholipidosis (PLD) inducers (AID 1259344; active = well fitted curve in the direction sought with a large enough effect; an effect the other way counts as inactive or inconclusive); conditions: HepG2 phospholipidosis, LipidTOX Red imaging, 24 h; series mostly up to 38.3 µM
# Procedure, shortened: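 Read-out is LipidTOX Red fluorescence (ex 595/em 615) imaged in HepG2 cells after 24 h compound exposure at 37 C, with Hoechst nuclear counterstain (ex 352/em 461) allowing per-cell normalisation.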
# [18] = qHTS assay to identify small molecule HDAC inhibitors (AID 1259364); conditions: HCT-116 HDAC-Glo I/II luminescence, 2 h; series mostly up to 92.4 µM; also: potency is read from the fitted curve at half-maximal effect
# Procedure, shortened: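 HCT-116 (wild type), 1,500 cells/well, overnight; compound 2 hr 37C 5% CO2; HDAC-Glo I/II reagent 30 min RT; luminescence readout.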
# [19] = biological target: Androgen receptor (Homo sapiens) (UniProt P10275); assay: qHTS assay to identify small molecule antagonists of the androgen receptor (AR) signaling pathway using the MDA cell line in the presence of 0.5 nM R1881 (AID 1259243); conditions: MDA-kb2 MMTV-luciferase, R1881 0.5 nM, 16 h; series mostly up to 92.4 µM
# Procedure, shortened: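 MDA-kb2, MMTV-luc (AR/GR elements); 3,000 cells/well; cpd + 0.5 nM R1881 final; 16 hr 37C, 0% CO2; ONE-Glo 30 min RT; luminescence.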
# [20] = biological target: Estrogen receptor (Homo sapiens) (UniProt P03372); assay: qHTS assay to identify small molecule antagonists of the estrogen receptor alpha (ER-alpha) signaling pathway using the BG1 cell line in the presence of 0.1 nM 17-beta-estradiol (AID 1259244); conditions: VM7Luc4E2 (BG1) ERE-luciferase, antagonist mode, 0.1 nM E2, 22 h; series mostly up to 92.4 µM; also: nearly all actives have a fitted effect of over 50% in size; also: potency is read from the fitted curve at half-maximal effect
# Procedure, shortened: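 Luminescence after ONE-Glo (30 min, room temperature) measured ERE-luciferase activity in VM7Luc4E2 cells treated 22 h with compound and 0.1 nM final 17beta-estradiol as stimulator.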
# Estrogen receptor (Homo sapiens), sequence (P03372 whole entry, looked up): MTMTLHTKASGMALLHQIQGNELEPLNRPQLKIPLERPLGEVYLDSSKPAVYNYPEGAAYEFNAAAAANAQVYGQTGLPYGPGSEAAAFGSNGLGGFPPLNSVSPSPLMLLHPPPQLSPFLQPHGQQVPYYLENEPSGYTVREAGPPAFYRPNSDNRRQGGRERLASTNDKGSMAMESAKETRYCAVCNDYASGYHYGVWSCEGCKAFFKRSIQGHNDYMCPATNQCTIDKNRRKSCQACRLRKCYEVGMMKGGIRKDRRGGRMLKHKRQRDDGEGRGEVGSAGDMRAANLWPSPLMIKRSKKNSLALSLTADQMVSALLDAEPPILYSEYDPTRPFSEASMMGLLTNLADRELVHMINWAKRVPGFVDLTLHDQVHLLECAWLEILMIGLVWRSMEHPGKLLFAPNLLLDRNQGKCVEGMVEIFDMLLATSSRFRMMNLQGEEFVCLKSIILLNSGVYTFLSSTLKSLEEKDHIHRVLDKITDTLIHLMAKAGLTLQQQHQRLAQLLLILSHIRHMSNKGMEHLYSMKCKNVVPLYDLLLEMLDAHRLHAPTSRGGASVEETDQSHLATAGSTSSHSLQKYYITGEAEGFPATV
# Androgen receptor (Homo sapiens), sequence (P10275 whole entry, looked up): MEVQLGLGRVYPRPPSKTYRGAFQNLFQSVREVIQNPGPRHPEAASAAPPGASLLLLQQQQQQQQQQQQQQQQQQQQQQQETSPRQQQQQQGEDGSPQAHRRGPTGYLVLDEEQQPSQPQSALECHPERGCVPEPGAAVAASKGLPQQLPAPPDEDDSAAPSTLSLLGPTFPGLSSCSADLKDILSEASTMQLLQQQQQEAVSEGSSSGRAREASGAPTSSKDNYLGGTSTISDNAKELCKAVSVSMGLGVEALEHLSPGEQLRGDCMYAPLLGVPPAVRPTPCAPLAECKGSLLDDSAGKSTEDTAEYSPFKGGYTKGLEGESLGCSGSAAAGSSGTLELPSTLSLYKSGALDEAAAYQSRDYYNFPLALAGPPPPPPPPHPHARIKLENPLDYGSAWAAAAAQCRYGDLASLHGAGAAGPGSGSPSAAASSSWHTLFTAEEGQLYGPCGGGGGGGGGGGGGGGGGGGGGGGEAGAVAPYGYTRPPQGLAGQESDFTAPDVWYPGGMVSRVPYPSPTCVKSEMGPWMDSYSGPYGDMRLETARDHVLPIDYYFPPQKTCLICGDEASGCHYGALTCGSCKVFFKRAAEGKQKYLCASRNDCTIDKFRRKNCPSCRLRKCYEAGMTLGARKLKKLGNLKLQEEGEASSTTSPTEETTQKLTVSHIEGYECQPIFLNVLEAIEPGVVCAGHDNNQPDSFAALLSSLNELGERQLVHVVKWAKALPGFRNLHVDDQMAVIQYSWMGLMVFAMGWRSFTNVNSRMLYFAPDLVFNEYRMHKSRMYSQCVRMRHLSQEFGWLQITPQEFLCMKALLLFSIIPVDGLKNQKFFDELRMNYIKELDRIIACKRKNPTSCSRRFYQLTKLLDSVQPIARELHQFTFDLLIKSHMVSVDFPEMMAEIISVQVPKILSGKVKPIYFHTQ
SMILES,outcome [1],Potency [2],Potency [3],Potency [4],Potency [5],outcome [6],Potency [7],outcome [8],outcome [9],Potency [10],Potency [11],outcome [12],Potency [13],Potency [14],Potency [15],outcome [16],outcome [17],Potency [18],Potency [19],Potency [20]
N[C@@H](Cc1cc(I)c(Oc2cc(I)c(O)c(I)c2)c(I)c1)C(=O)O,inactive,inactive,inactive,inactive,inactive,inactive,inactive,inactive,inactive,inactive,inactive,inactive,inactive,inactive,inactive,inactive,inactive,inactive,–,–
O=c1[nH]nnc2ccccc12,inactive,inactive,inactive,inactive,inactive,inactive,inactive,inactive,inactive,inactive,inactive,inactive,inactive,inactive,inactive,inactive,–,inactive,–,–
c1ccc2c(c1)ccc1ccccc12,inactive,inactive,inactive,inactive,–,inactive,inactive,inactive,inactive,inactive,inactive,inactive,inactive,inactive,inactive,inactive,–,inactive,17.2 µM (active),inactive
CC1=CC(=O)NS(=O)(=O)O1,inactive,inactive,inactive,inactive,inactive,inactive,inactive,inactive,inactive,inactive,inactive,inactive,inactive,inactive,inactive,inactive,inactive,inactive,–,–
CCCCCCCCCCCCc1ccccc1,inactive,inactive,inactive,inactive,inactive,inactive,inactive,inactive,inactive,inactive,inactive,inactive,inactive,inactive,inactive,inactive,–,inactive,–,–
O=C(Oc1ccccc1)c1ccccc1,inactive,inactive,inactive,inactive,inactive,inactive,inactive,inactive,inactive,inactive,inactive,inactive,inactive,inactive,inactive,inactive,–,inactive,–,–
Cc1cccnc1,inactive,inactive,inactive,inactive,inactive,inactive,inactive,inactive,inactive,inactive,inactive,inactive,inactive,inactive,inactive,inactive,–,inactive,–,–
Oc1cccc2ccccc12,inactive,inactive,inactive,inactive,inactive,inactive,inactive,inactive,inactive,inactive,inactive,inactive,inactive,inactive,inactive,inactive,–,inactive,–,–
CCCCCC(N)=O,inactive,inactive,inactive,inactive,inactive,inactive,inactive,inactive,inactive,inactive,inactive,inactive,inactive,inactive,inactive,inactive,inactive,inactive,–,–
O=P(OC(CCl)CCl)(OC(CCl)CCl)OC(CCl)CCl,inactive,inactive,inactive,inactive,inactive,inactive,inactive,inactive,inactive,24.4 µM (active),–,inactive,inactive,inactive,inactive,inactive,–,inactive,–,–
OC[C@H]1O[C@@](CO)(O[C@H]2O[C@H](CO)[C@@H](O)[C@H](O)[C@H]2O)[C@@H](O)[C@@H]1O,–,inactive,inactive,–,inactive,inactive,inactive,inactive,–,–,–,inactive,–,inactive,inactive,inactive,inactive,inactive,–,inactive
C=CCNC(N)=S,inactive,inactive,inactive,inactive,inactive,inactive,inactive,inactive,inactive,inactive,inactive,inactive,inactive,inactive,inactive,inactive,inactive,inactive,–,–
C=C(C)C(=O)Nc1ccc(Cl)c(Cl)c1,inactive,inactive,inactive,inactive,inactive,inactive,inactive,inactive,inactive,19.7 µM (active) and 21.8 µM (active),–,inactive,inactive,inactive,inactive,inactive,–,inactive,–,69.3 µM (active)
CCCCCC/C(C=O)=C\c1ccccc1,inactive,inactive,inactive,inactive,inactive,inactive,inactive,inactive,inactive,inactive,inactive,inactive,inactive,inactive,inactive,inactive,–,inactive,–,–
CCCSc1ccc2nc(NC(=O)OC)[nH]c2c1,inactive,inactive and 1.9 µM (active),1.34 µM (active),inactive,inactive,inactive,inactive and 1.51 µM (active),inactive,inactive,inactive,inactive,inactive,inactive,inactive,inactive,inactive,inactive,6.11 µM (active) and 10.6 µM (active),–,–
